A selection: hits, their analogues and other compounds. The true share with any hit is near 1.4%.
HTR5A ag ctr: HTR5A agonism, opioid heterodimer counter-screen | P47898 | HTR5A agonist assay, luminescence, cell-based | activation, % at 9.3 µM | 340,000 tested, 0.61% active | AID 504692; in the data active = activation mostly above about 9.5%, no sharp cut-off; inactive = mostly below about 7.6%;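 also: 0% = cells with vehicle only and 100% = reference agonist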
HTR5A inv ag: counter-screen for OPRM1-OPRD1 inverse agonists: human HTR5A inverse agonism | P47898 | HTR5A cell line, luminescence | inhibition, % at 9.3 µM | 340,000 tested, 0.083% active | AID 504634; in the data active = inhibition mostly above about 23%, no sharp cut-off; inactive = mostly below about 18%;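 also: 0% = cells with DMSO and 100% = no-cell wells with DMSO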
MOR-DOR inv ag: mu-delta opioid heterodimer inverse agonism. 340,000 tested, 0.21% active. P35372+P41143. inhibition, % at 9.3 µM. cell-based MOR-DOR heterodimer luminescence; in the data active = inhibition above about 22%, passing the limit was not always enough;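 also: 0% = cells with DMSO and 100% = wells without cells with DMSO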
beta cell repl: MIN6 beta-cell proliferation induction. proliferation, % at 10 µM. MIN6 cells proliferation, ATPlite luminescence, 48 h; cells starved in 0.2% serum; 100% = growth in 10% serum. 330,000 tested, 0.29% active;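 active = compounds whose signal lies at least 3.5 SD above the mean of all wells on their plate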;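 also: 0% = DMSO-treated cells in low-serum medium and 100% = 10% serum control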
MOR-DOR ag: agonists of human mu-delta opioid receptor heterodimerization; P35372+P41143; cells, OPRM1-OPRD1 heterodimerization, luminescence; activation, % at 9.3 µM; 340,000 tested, 0.3% active; AID 504326; in the data active = activation above about 18%;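 also: 0% = vehicle-treated cells and 100% = reference agonist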
p-CIP stab down: compounds decreasing mouse p/CIP protein stability; Q05BA5; F442A p/CIP-EGFP cells, EGFP fluorescence, 16 h; decrease of EGFP signal, % at 10 µM; 290,000 tested, 0.01% active;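 active = EGFP signal decrease of at least 30% at 10 µM or well 3 SD below plate mean, unless failing retest; inactive = the rest, including hits failing retest or dose response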
Target sequence (Q05BA5 1-1403): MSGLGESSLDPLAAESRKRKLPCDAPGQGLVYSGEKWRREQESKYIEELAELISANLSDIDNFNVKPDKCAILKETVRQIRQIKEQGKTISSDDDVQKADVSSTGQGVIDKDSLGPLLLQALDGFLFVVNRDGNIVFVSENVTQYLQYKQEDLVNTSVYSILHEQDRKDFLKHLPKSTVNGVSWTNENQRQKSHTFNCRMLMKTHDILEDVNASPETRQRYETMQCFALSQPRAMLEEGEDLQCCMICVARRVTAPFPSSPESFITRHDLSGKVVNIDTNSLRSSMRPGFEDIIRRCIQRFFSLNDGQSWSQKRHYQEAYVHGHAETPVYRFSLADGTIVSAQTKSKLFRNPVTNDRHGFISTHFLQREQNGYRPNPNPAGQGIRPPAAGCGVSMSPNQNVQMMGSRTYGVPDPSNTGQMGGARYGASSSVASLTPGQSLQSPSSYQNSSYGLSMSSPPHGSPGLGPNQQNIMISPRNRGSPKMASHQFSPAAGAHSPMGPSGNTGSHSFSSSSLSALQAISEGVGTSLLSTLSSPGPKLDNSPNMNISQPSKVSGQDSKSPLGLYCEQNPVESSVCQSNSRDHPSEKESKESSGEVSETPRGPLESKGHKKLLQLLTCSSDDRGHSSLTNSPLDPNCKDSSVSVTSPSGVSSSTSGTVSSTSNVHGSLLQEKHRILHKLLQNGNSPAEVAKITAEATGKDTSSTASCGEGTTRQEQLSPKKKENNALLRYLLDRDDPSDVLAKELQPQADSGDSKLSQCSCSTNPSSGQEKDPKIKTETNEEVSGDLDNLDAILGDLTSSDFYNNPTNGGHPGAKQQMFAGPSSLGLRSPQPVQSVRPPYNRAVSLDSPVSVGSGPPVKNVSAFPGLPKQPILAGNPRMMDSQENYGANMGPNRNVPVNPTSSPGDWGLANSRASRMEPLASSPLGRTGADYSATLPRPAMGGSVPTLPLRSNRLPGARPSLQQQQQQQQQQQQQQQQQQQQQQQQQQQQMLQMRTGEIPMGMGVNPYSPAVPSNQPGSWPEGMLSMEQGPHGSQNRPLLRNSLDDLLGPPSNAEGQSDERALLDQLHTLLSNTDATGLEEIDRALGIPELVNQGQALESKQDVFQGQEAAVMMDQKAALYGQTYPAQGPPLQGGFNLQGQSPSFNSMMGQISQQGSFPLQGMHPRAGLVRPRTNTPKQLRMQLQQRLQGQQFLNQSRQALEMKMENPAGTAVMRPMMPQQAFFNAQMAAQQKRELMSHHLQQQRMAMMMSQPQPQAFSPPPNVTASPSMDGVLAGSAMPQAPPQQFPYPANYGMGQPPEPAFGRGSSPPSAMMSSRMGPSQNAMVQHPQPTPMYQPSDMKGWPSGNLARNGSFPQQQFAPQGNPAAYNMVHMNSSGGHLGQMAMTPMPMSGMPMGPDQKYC
Active calls of the source: *; / = no result given.

SMILES	HTR5A ag ctr	HTR5A inv ag	MOR-DOR inv ag	beta cell repl	MOR-DOR ag	p-CIP stab down
COc1cccc(/C=C/c2nc(C#N)c(NCC(C)C)o2)c1	12.3*	-46.3	-8.8	-1.2	1.8	10.3
CC(C)C(C(=O)OCC(=O)c1cccc([N+](=O)[O-])c1)N1C(=O)[C@@H]2[C@H]3CC[C@H](C3)[C@@H]2C1=O (stereo partly specified)	3.7	-9.4	16.6	0.0	-3.1	-8.6
COc1ccccc1NC(=O)Nc1nn(C)c2cccc(N(C)C)c12	5.7	-4.1	-2.8	-2.8	0.5	1.2
O=C(O)c1ccc(N=N/C(=N\Nc2ccc(C(=O)O)cc2)c2ccccc2)cc1	-3.2	35.3*	30.7*	-4.8	-5.5	/
CCc1ccccc1S(=O)(=O)Cc1ccc(C(=O)NC(C)C)o1	12.6*	-34.9	13.6	-2.4	-2.6	/
CNCCOc1ccccc1-c1ccccc1	-3.7	-13.8	-7.1	2.7	1.2	3.1
O=C1C(Cc2ccccc2)Nc2ncnc(N3CCN(c4ccccc4)CC3)c2N1Cc1ccc(Cl)cc1 (stereo unspecified)	-18.0	52.8*	57.2*	-3.8	-12.4	/
Cc1cccc(C)c1OCC(=O)N1CC2(C)CC1CC(C)(C)C2 (stereo unspecified)	4.0	-16.0	-4.7	-0.6	0.9	4.6
Cc1nc2cc(C(F)(F)F)ccc2n1C1CCN(CC(=O)N2CCOCC2)CC1	9.0*	0.2	8.7	-1.9	-1.6	-2.2
O=C(CNC(=O)c1ccco1)NCc1ccc2c(c1)OCO2	2.7	-6.9	9.9	1.9	-2.5	/
C=CCN1C=C2C(=O)C(C)(OC(=O)C3CCCC3)C(=O)C(c3ccccc3)=C2C=C1CCCC(=O)OC (stereo unspecified)	12.2*	22.4	-32.5	-1.0	5.9	-4.1
CN(Cc1ccccc1)C(=O)c1cccc(NC(=O)Cc2ccc(NC(=O)C3CCCN(C(=O)C4CCCCC4)C3)cc2)c1 (stereo unspecified)	-0.3	1.3	-0.7	/	0.2	/
CCNC(=O)c1cccc(NC(=O)c2cc(C3CC3)nc3c2cnn3C(C)C)c1	-7.6	18.5	3.5	2.7	-0.7	/
CC(=O)Nc1ccc(-c2csc(Nc3ccc(Cl)cn3)n2)cc1	10.9*	-27.8	-8.1	-2.0	1.8	-8.2
O=C(COc1coc(CN2CCc3ccccc3C2)cc1=O)Nc1ccc(F)cc1	0.8	-2.4	3.9	-1.5	-0.6	/
O=C(CCl)N=c1sccn1Cc1ccc(Cl)cc1Cl	53.2*	-4.1	-383.8	-5.4	77.1*	-5.0
CCCCOc1ccc(C(=O)NNC(=O)c2cnccn2)cc1OC	2.0	-7.1	5.1	-2.4	-1.0	/
COc1ccc(C(CNC(=O)c2[nH]c(C)c(C(C)=O)c2C)N2CCOCC2)cc1 (stereo unspecified)	5.6	10.6	18.6	-0.8	-4.8	/
Cc1ccc(S(=O)(=O)N2CCC(C(=O)N3CCc4ccccc43)CC2)cc1C	12.3	-12.5	6.8	-6.8	-1.1	/
C=CCOC(=O)/C=C/C(=O)NC(N)=O	-0.2	0.6	5.9	11.1*	-1.1	-5.2
O=S(=O)(NN=C1CCCCCC1)c1ccccc1	13.0*	-28.1	1.2	3.9	-0.2	-3.0
CCOC(=O)c1sc(NC(=O)CN(CC(C)C)CC(C)C)c(C(=O)OCC)c1C	13.5*	-34.2	-2.3	-5.8	0.4	-3.4
COc1ccc(C/C(N)=N/OC(=O)c2ccc(Cl)cc2)cc1	6.9	-17.9	-13.9	-4.2	2.8	8.5
CCCCN(CCCC)S(=O)(=O)c1ccc2[nH]c(=O)[nH]c2c1	4.4	-10.4	7.2	-1.4	-1.4	-10.4
CC1Cc2ccccc2N1C(=O)COC(=O)c1ccccc1NCCO (stereo unspecified)	4.1	-10.7	-7.7	0.8	1.1	/
SMILES	HTR5A ag ctr	HTR5A inv ag	MOR-DOR inv ag	beta cell repl	MOR-DOR ag	p-CIP stab down
Cc1ccc(S(=O)(=O)N/N=C/c2ccccc2F)cc1[N+](=O)[O-]	12.4*	-45.6	10.1	-1.0	-2.2	-5.3
COc1ccccc1NC(=O)Nc1nnc(C(C)C)s1	-3.5	-19.9	6.6	-4.3	-1.2	-3.9
CS(=O)(=O)c1ncc(Cl)c(C(=O)Nc2ccc(OC(F)F)cc2)n1	-2.7	10.1	34.5*	-5.0	-7.2	-23.2
O=C(COC(=O)/C=C/c1ccccc1[N+](=O)[O-])NNC(=O)c1ccc(F)cc1	-5.8	15.2	11.1	-1.1	-1.6	/
Cc1ccc(CNC(=O)CCCCCNC(=O)N2CCn3c2nc2ccccc23)cc1	/	/	/	4.9	/	-7.7
CCC(C)c1ccccc1O (stereo unspecified)	3.0	-12.3	15.7	2.5	-2.9	/
Cc1ccc(S(=O)(=O)c2cc3ccccc3oc2=Nc2ccc3c(c2)OCCO3)cc1	0.1	-6.3	17.9	0.0*	-4.0	5.4
Clc1ccc(C2Nc3cccc4cccc(c34)N2)cc1	14.6*	3.1	0.3	-5.0	-0.1	-10.5
CCCCn1c(N)c(N(CC(C)C)C(=O)C2=NN(c3ccccc3)C(=O)CC2)c(=O)[nH]c1=O	5.9	7.5	9.9	-5.5	-2.6	/
CCOc1ccc(NC(=O)CCc2c(C)nn(-c3ccc(N4CCCCC4)nn3)c2C)cc1	-1.5	17.5	15.0	-3.1	-2.9	1.3
Cn1c(CN2CCCCC2)nc2cc(NC(=O)c3ccc(F)cc3)ccc21	9.2*	-15.0	2.0	-0.6	-0.4	-2.8
N#CCCN(C(=O)COC(=O)CCc1nc2ccccc2c(=O)[nH]1)c1ccc(F)cc1	10.5*	-38.1	6.6	-1.5	-1.2	/
COc1ccc(C)c(-n2c(=O)n(Cc3ccccc3)c(=O)c3[nH]cnc32)c1	/	/	/	1.1	/	-3.4
COc1ccc(S(=O)(=O)N2CCOCC2)cc1C(=O)NCc1c(C)nn(Cc2ccccc2)c1C	4.2	-11.5	2.0	/	-0.5	/
CCCOc1ccc(C(=O)CCC(=O)OCC(=O)N2CCN(S(=O)(=O)c3ccc(C)cc3C)CC2)cc1	0.9	5.5	-6.9	/	1.9	/
N#Cc1ccc(OCC(=O)OCC(=O)Nc2sccc2C(N)=O)cc1	2.0	-7.3	13.2	4.1	-2.5	/
CCCCOc1ccc(-c2c(C(=O)Nc3ccccc3)c(C)[nH]c(=S)c2C#N)cc1	13.9*	-34.5	-22.8	-3.1	3.5	-2.3
Cc1ccc(C(=O)N/N=C/c2cc(Br)ccc2O)cn1	10.3*	-38.2	-4.6	-3.0	1.0	2.5
C=CC(=O)Nc1cccc(Nc2nc(N[C@H]3CC[C@H](N(C)C)CC3)nc3c2ncn3C(C)C)c1	-2.7	6.8	-195.6	/	35.8*	/
O=C(COc1ccc(Cl)cc1Br)Nc1cccc(S(=O)(=O)N2CCCC2)c1	13.7*	-7.5	-16.6	-2.2	4.2	/
CC(Oc1ccccc1F)C(=O)Nc1ccc2ccccc2c1 (stereo unspecified)	10.8*	-15.8	-5.4	0.1	0.9	-7.4
COc1cccc(NC(=O)CN(C)C(=O)/C=C/c2cn(-c3ccccc3)nc2-c2ccc(OC)c(OC)c2)c1	-2.8	6.9	-3.6	/	0.9	/
O=C(NCc1nnc(SCC(=O)N2CCCCCC2)o1)c1ccco1	11.3*	-22.3	6.3	-2.2	-1.1	8.0

Screening data: PubChem, several laboratories
